The values that follow come from PMC5700166.

Numbering of substitutions follows the chain as printed.

Experiment in all cases: protein-binding microarray (PBM); PBM: ~300 nM protein, 6 mM HEPES pH 7.8, 80 mM KCl, 0.5 mM EDTA, 0.5 mM EGTA, 6% glycerol, 35 ng/ul poly-dIdC, 1% milk, 1 h, room temperature; Ap Aiptasia and Nv Nematostella (sea anemones) / Co Capsaspora / Aq Amphimedon (sponge) / Dm Drosophila / Hu human; RHD is the Rel homology domain; high values mean tight binding
Common to all, as to settings: dsDNA, one strand shown

In one assay the target is T1, GST-Ap-NF-kB RHD (Exaiptasia pallida (Aiptasia), UniProt A0A913YAJ5 2-422).
T1 sequence: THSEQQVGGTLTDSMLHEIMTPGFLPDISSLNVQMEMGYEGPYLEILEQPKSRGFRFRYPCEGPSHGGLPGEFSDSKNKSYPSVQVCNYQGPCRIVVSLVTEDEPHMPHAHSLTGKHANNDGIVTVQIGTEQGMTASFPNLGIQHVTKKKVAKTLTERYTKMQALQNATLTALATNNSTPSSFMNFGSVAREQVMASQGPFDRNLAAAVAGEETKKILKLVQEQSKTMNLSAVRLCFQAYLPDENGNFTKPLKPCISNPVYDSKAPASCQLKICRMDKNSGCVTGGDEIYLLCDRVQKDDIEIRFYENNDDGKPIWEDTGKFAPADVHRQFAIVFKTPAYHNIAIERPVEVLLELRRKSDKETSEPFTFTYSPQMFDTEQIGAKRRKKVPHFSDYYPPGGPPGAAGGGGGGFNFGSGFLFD

Assay [1] has as its target T2, GST-Nv-NF-kB (Cys allele) (Nematostella vectensis, UniProt E5G601 2-411).
T2 sequence: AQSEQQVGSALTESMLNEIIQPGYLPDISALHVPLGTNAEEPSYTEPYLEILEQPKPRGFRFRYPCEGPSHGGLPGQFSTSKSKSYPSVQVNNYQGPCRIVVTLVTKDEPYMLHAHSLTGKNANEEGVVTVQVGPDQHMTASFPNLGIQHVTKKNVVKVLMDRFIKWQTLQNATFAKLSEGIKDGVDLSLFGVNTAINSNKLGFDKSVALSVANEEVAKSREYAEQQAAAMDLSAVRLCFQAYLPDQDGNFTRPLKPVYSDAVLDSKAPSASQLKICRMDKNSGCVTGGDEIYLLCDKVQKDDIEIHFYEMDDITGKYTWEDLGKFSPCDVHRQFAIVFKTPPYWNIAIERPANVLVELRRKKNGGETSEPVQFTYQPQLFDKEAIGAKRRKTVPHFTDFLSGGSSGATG

Assay [2] has as its target T3, GST-Nv-NF-kB (Ser allele) (Nematostella vectensis, UniProt A7UNT2 2-411).
T3 sequence: T2 sequence with Q21R, C66S, S207N, E215Q, V217A, E225K, A268E, D399E

Another assay deals with T4, GST-Co-NF-kB (Capsaspora owczarzaki, UniProt F1ARL5 200-546).
T4 sequence: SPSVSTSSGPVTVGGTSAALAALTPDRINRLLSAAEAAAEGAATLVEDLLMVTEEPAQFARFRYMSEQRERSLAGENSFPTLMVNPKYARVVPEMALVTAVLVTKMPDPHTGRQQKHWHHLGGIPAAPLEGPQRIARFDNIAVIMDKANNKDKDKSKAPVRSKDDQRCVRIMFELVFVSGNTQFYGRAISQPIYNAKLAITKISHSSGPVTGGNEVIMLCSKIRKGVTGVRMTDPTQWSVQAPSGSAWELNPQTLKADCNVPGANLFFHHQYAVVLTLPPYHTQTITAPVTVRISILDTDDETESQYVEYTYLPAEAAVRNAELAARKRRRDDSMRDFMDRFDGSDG

In another assay the target is T5, GST-Dm-Relish (Drosophila melanogaster, UniProt Q94527 99-473).
T5 sequence: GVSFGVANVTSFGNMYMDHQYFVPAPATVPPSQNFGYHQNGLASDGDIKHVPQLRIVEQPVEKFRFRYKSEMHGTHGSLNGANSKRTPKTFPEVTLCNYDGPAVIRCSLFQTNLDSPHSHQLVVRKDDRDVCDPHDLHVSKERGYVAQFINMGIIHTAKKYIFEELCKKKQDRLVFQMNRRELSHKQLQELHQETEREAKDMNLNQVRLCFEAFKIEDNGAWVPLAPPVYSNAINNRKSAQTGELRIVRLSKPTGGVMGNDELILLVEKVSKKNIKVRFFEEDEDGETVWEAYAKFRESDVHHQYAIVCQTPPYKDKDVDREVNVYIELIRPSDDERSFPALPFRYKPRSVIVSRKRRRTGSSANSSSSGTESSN

The target in the next assay is T6, GST-Aq-NF-kB (Amphimedon queenslandica, UniProt A9Y5G7 2-389).
T6 sequence: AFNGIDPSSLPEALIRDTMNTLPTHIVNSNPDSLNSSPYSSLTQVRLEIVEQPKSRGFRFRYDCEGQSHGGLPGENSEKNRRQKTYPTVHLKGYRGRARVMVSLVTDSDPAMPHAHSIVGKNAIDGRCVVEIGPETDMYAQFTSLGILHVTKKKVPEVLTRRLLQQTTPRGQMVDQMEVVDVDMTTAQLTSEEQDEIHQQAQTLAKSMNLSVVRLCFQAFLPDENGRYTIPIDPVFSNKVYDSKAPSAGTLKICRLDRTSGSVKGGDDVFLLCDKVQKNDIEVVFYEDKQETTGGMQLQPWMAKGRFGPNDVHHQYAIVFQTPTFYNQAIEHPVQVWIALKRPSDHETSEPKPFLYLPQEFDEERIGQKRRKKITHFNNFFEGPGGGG

A further assay deals with GST-Hu-p50 (Homo sapiens, UniProt P19838 7-356).
Sequence of GST-Hu-p50 (P19838 7-356): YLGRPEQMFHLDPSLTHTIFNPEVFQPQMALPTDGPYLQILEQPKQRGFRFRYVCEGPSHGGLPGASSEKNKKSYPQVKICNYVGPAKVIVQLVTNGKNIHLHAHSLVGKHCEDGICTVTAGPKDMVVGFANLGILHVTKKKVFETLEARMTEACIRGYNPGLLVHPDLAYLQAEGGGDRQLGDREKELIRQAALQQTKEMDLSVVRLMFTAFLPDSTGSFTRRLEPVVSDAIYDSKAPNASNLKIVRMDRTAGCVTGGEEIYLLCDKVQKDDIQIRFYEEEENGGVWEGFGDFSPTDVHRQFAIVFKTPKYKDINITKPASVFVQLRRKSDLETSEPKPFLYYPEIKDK

Take “CCGATTAACATCAAAGATTCCCCTGATGTTAATCGGGTCTTGATTCGCTTGACGCTGCTG”: the binding signal turned out to be 8.13 z-score in the assay with GST-Ap-NF-kB RHD; 10.5 z-score in assay [1]; 11.7 z-score in assay [2]; 8.45 z-score with GST-Co-NF-kB; 7.42 z-score with GST-Dm-Relish; 7.27 z-score with GST-Aq-NF-kB. Further, the binding signal with GST-Hu-p50 is 6.66 z-score.
For the sequence “CCGATTAACATCAACAAATCCCCTGATGTTAATCGGGTCTTGATTCGCTTGACGCTGCTG”, the binding signal with GST-Ap-NF-kB RHD worked out at 7.43 z-score; in assay [1], 7.95 z-score; in assay [2], 10.9 z-score; in the assay with GST-Co-NF-kB it was 4.14 z-score; in the assay with GST-Dm-Relish, 6.61 z-score; with GST-Aq-NF-kB, 5.53 z-score. In the assay with GST-Hu-p50, the binding signal was found to be 7.22 z-score.
Regarding “CCGATTAACATCAGGAATCCCCCTGATGTTAATCGGGTCTTGATTCGCTTGACGCTGCTG”, the binding signal in the assay with GST-Ap-NF-kB RHD was determined as 10.9 z-score; in assay [1], 10.2 z-score; in assay [2], 9.39 z-score; in the assay with GST-Co-NF-kB, 5.73 z-score; in the assay with GST-Dm-Relish it was 10.2 z-score; with GST-Aq-NF-kB, 9.58 z-score. In the assay with GST-Hu-p50, this sequence displayed a binding signal of 7.57 z-score.
With “CCGATTAACATCACCCCGTCCCCTGATGTTAATCGGGTCTTGATTCGCTTGACGCTGCTG”, the binding signal turned out to be 4.62 z-score in the assay with GST-Ap-NF-kB RHD; 3.83 z-score in assay [1]; 3.99 z-score in assay [2]; 3.98 z-score with GST-Co-NF-kB; 2.65 z-score in the assay with GST-Dm-Relish; 4.15 z-score with GST-Aq-NF-kB. In addition, in the assay with GST-Hu-p50, the binding signal worked out at 3.21 z-score.
Consider “CCGATTAACATCACTATATCCCCTGATGTTAATCGGGTCTTGATTCGCTTGACGCTGCTG”, for which the binding signal with GST-Ap-NF-kB RHD amounted to 4.49 z-score; in assay [1], 4.08 z-score; in assay [2], 5.9 z-score; in the assay with GST-Co-NF-kB, 3.51 z-score; with GST-Dm-Relish, 2.01 z-score; with GST-Aq-NF-kB, 2.75 z-score. The binding signal in the assay with GST-Hu-p50 was 3.18 z-score.
Turning to “CCGATTAACATCAAGCAATCCCCTGATGTTAATCGGGTCTTGATTCGCTTGACGCTGCTG”, the binding signal with GST-Ap-NF-kB RHD was found to be 6.44 z-score; in assay [1] it was 6.39 z-score; in assay [2] it was 6.94 z-score; with GST-Co-NF-kB, 2.5 z-score; in the assay with GST-Dm-Relish, 5.11 z-score; with GST-Aq-NF-kB, 4.53 z-score. Also, the binding signal with GST-Hu-p50 is 5.37 z-score.
In the case of “CCGATTAACATCAGGGGAACCCCTGATGTTAATCGGGTCTTGATTCGCTTGACGCTGCTG”, the binding signal was 12.5 z-score with GST-Ap-NF-kB RHD; 11.6 z-score in assay [1]; 11.2 z-score in assay [2]; 6.69 z-score in the assay with GST-Co-NF-kB; 10.5 z-score with GST-Dm-Relish; 10.7 z-score with GST-Aq-NF-kB. This sequence registered a binding signal with GST-Hu-p50 of 7.08 z-score.
For “CCGATTAACATCAATTTTCCCCCTGATGTTAATCGGGTCTTGATTCGCTTGACGCTGCTG”, the binding signal in the assay with GST-Ap-NF-kB RHD was found to be 7.68 z-score; in assay [1], 8.57 z-score; in assay [2], 11.2 z-score; in the assay with GST-Co-NF-kB, 12 z-score; with GST-Dm-Relish it was 4.81 z-score; in the assay with GST-Aq-NF-kB it was 6.79 z-score. Also, in the assay with GST-Hu-p50, the binding signal was determined as 7.47 z-score.
In the case of “CCGATTAACATCAAAACCCCCCCTGATGTTAATCGGGTCTTGATTCGCTTGACGCTGCTG”, the binding signal with GST-Ap-NF-kB RHD is 8.72 z-score; in assay [1], 6.19 z-score; in assay [2], 6.72 z-score; in the assay with GST-Co-NF-kB, 6.13 z-score; with GST-Dm-Relish, 9.97 z-score; with GST-Aq-NF-kB it was 7.1 z-score. The binding signal with GST-Hu-p50 was found to be 6.53 z-score.
As to “CCGATTAACATCAAGGGGAATCCTGATGTTAATCGGGTCTTGATTCGCTTGACGCTGCTG”, the binding signal worked out at 9.67 z-score in the assay with GST-Ap-NF-kB RHD; 11 z-score in assay [1]; 10 z-score in assay [2]; 5.17 z-score with GST-Co-NF-kB; 9.09 z-score with GST-Dm-Relish; 7.69 z-score with GST-Aq-NF-kB. For the same sequence, in the assay with GST-Hu-p50, the binding signal is 6.99 z-score.
“CCGATTAACATCAAAACTCCCCATGATGTTAATCGGGTCTTGATTCGCTTGACGCTGCTG”: the binding signal with GST-Ap-NF-kB RHD was found to be 7.13 z-score; in assay [1] it was 6.03 z-score; in assay [2], 6.69 z-score; in the assay with GST-Co-NF-kB it was 5.85 z-score; with GST-Dm-Relish, 5.96 z-score; with GST-Aq-NF-kB, 5.83 z-score. Further, the binding signal in the assay with GST-Hu-p50 amounted to 5.36 z-score.
Take “CCGATTAACATCAAGTAATCCCCTGATGTTAATCGGGTCTTGATTCGCTTGACGCTGCTG”: the binding signal with GST-Ap-NF-kB RHD stood at 7.36 z-score; in assay [1], 7.72 z-score; in assay [2], 7.94 z-score; in the assay with GST-Co-NF-kB, 3.88 z-score; in the assay with GST-Dm-Relish, 7.56 z-score; with GST-Aq-NF-kB it was 6.04 z-score. This sequence also came in with a binding signal in the assay with GST-Hu-p50 of 5.93 z-score.
For “CCGATTAACATCACGGGGAATTCTGATGTTAATCGGGTCTTGATTCGCTTGACGCTGCTG”, the binding signal with GST-Ap-NF-kB RHD was determined as 9.62 z-score; in assay [1], 10.1 z-score; in assay [2], 10.3 z-score; with GST-Co-NF-kB, 8.83 z-score; in the assay with GST-Dm-Relish, 8.15 z-score; in the assay with GST-Aq-NF-kB it was 7.98 z-score. The binding signal in the assay with GST-Hu-p50 was 6.54 z-score.
